Assay outcomes deposited in PubChem by several laboratories.
This is a sample that favours compounds with a hit; in the whole collection about 3% have one here.
KKLEB cytotox – reduces viability of KKLEB cystic fibrosis airway cells. KKLEB CF airway cells viability, ATPlite luminescence, overnight; active compounds read low; cells stimulated with P. aeruginosa culture filtrate. activity change (cytotoxicity), % at 5 µM. 360,000 compounds, 0.36% hits;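 active = corrected activity change at or below -50% at 5 µM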
CF NFkB block – blocks PAF-induced NF-kB reporter in cystic fibrosis cells | KKLEB NF-kB-GFP reporter, GFP fluorescence overnight | inhibition, % at 5 µM | 360,000 compounds, 0.86% hits | AID 588850;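 active = at least 50% inhibition at 5 µM, scaled per plate between neutral and stimulator controls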;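 note: PAF is a Pseudomonas aeruginosa culture filtrate used as stimulus; plate controls were PAF-stimulated DMSO wells for no effect and unstimulated DMSO wells for full effect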
HIF-2a inh – blocks HIF-2a reporter activity; 786-0 RCC cells HIF-2a reporter, luciferase luminescence, overnight; inhibition, % at 18.8 µM; 360,000 compounds, 0.72% hits; AID 624352;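 active = inhibition of the luminescence signal of 40% or more relative to plate controls, in a single-dose primary screen at 18.75 µM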
Peg3 promoter – inhibitors of Peg3 promoter; 360,000 compounds, 1.7% hits; inhibition, % at 20 µM; HeLa PEG-Prom luciferase reporter, luminescence, overnight;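 active = inhibition of at least 50% at 20 µM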
LMP1 NFkB inh – inhibitors of Epstein-Barr LMP1-induced NF-kappaB reporter | inhibition, % at 12.5 µM | 350,000 compounds, 0.69% hits | AID 504558 | LMP1-induced NF-kappaB luciferase reporter cells, luminescence; in the data active = inhibition above about 41%;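 note: 0% = neutral control wells and 100% = reference inhibitor control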
TRPM1 prom inh – reduces MITF-dependent TRPM1 promoter luciferase signal; inhibition, % at 12.5 µM; SK-MEL-5 TRPM1 promoter luciferase, 24 h; 330,000 compounds, 0.83% hits;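 active = mean inhibition across replicates of 60% or more, whatever share of single replicates reaches that level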
The depositor's hits bear a star; / = not tested or not shown.

SMILES	KKLEB cytotox	CF NFkB block	HIF-2a inh	Peg3 promoter	LMP1 NFkB inh	TRPM1 prom inh
C=CCN1[C@@H](Cc2ccccc2)COCCS1(=O)=O	4.1	-9.2	10.9	8.3	-8.2	/
CCC1C(c2ccccc2)N(C)C(c2ccccc2)CC1(O)c1ccccc1 (stereo not drawn)	2.8	26.1	32.8	35.2	-6.7	5.7
CCCC(=O)N1CCC1(C)C(=O)Nc1ncc(C(=O)OC)s1 (stereo not drawn)	5.0	-18.7	4.8	12.0	/	/
COc1cc(-c2noc(C)c2C#Cc2ccc(N)cc2)cc(OC)c1OC	-21.3	51.7*	-46.6	-66.5	3.8	20.2
CC(C)(C)c1ccc(/C=N/N2C(=O)CSC2=S)cc1	-1.6	-8.7	57.0*	17.0	-1.8	10.3
COc1ccc(CC(N)c2csc(Nc3ccc(C(C)=O)cc3)n2)cc1 (stereo not drawn)	-10.1	-2.7	1.6	9.1	/	/
C=CCOc1ccc(/C=C2\SC(N)=NC2=O)cc1OC	-7.2	9.8	0.6	-23.5	9.2	-8.6
O=S(=O)(NC1c2cccc3cccc(c23)C1N1CCNCC1)c1ccc(Cl)cc1 (stereo not drawn)	-18.9	23.9	11.3	76.9*	-16.0	19.6
COc1cccc(-c2nc3n(n2)C(c2cccs2)C(C(=O)Nc2cccnc2)=C(C)N3)c1 (stereo not drawn)	12.9	-18.1	25.1	3.6	49.5*	11.2
CCN1CCN(c2ccc(Nc3ccnc4ccccc34)cc2)CC1	-18.5	35.0	20.3	61.1*	-6.4	64.1*
CC(=O)Nc1ccc(C=NN=C2c3ccccc3-c3ccccc32)cc1	-1.1	-46.2	-91.0	73.5*	12.4	-0.3
O=C(NCC1CCCCC1)C1(CC2CC(c3ccc(Cl)cc3)=NO2)CCNCC1 (stereo not drawn)	-21.0	19.2	-148.9	96.8*	-14.1	24.9
CC1(C(=O)NC2CCN(Cc3ccccc3)CC2)CCN1Cc1cc2ccccc2o1 (stereo not drawn)	8.5	5.9	9.4	12.8	/	/
O=C(NCCCN1CCOCC1)c1cc(-c2cccs2)on1	3.3	-70.3	-167.1	-51.4	38.4	29.3
COc1cc(-c2noc(C)c2C#Cc2ccccn2)cc(OC)c1OC	-7.0	11.1	-13.2	-3.2	5.2	20.8
Cc1nn(Cc2c(Cl)cccc2Cl)c(C)c1NC(=O)c1cn(-c2ccccc2)nc1-c1ccccc1	-42.0	23.1	34.2	114.5*	-86.6	87.4*
NC1=NC(=O)/C(=C/c2ccc(Br)cc2)S1	-5.7	3.8	-5.5	-29.3	74.3*	1.0
COC(=O)c1ccc(NC(=O)c2ccc(NS(=O)(=O)c3cccc4cccnc34)cc2)cc1	7.3	-16.6	-3.0	3.9	12.9	0.4
COc1ccc(N(C)S(=O)(=O)c2cccc(C(=O)OCC(=O)c3c(N)n(C)c(=O)n(C)c3=O)c2)cc1	14.0	-19.2	15.5	54.7*	15.7	-0.6
CNc1cc(-c2ccc(CC#N)cc2)ncn1	8.1	7.1	-260.2	-194.5	/	/
COc1ccccc1N1CCN(S(=O)(=O)CCNC(=O)CCc2ccccc2)CC1	13.3	-38.5	14.6	-7.8	-0.6	/
O=C(N/N=C/c1ccc(Cl)c([N+](=O)[O-])c1)c1cc(-c2ccccc2)nc2ccccc12	-27.4	12.4	-318.8	108.1*	-0.2	1.3
Cc1ccc(-c2cnc(C(O)c3cc(C)cc(C)c3)[nH]2)cc1 (stereo not drawn)	-12.0	18.7	-11.4	23.2	/	/
CCN(CC)c1nc(C#N)nc(N(CC)CC)n1	-6.7	11.6	16.5	4.2	1.1	-8.8
NC(CCc1ccccc1)c1csc(NC(=O)Nc2cccc(C(F)(F)F)c2)n1 (stereo not drawn)	-6.2	15.8	5.9	94.5*	/	/
SMILES	KKLEB cytotox	CF NFkB block	HIF-2a inh	Peg3 promoter	LMP1 NFkB inh	TRPM1 prom inh
O=C(Nc1cccc(Cl)c1)c1nc[nH]c1C(=O)NCCCNC(=O)c1[nH]cnc1C(=O)Nc1cccc(Cl)c1	5.1	-13.1	8.0	56.6*	-8.0	-11.3
O=c1n(Cc2ccccc2)c(O)c2n1Cc1ccccc1N=C2c1ccccc1	-13.6	-11.9	22.3	20.8	/	/
CC(C)c1ccc(OCC(=O)NNC(=O)c2cnccn2)cc1	-2.7	-7.9	20.0	5.8	54.9*	4.9
C#CCOCCOCCOCCNc1nc(N2CCN(C(=O)CCCCCCCCCCNC(=O)Cn3cc(C[C@@H](C)O)nn3)CC2)nc(N2CCN(C(=O)CCCCCCCCCCNC(=O)Cn3cc(C[C@@H](C)O)nn3)CC2)n1	7.9	8.1	-14.5	16.4	-2.3	34.2
CCC(=O)N(C)/C=C1\Sc2ccccc2C1=O	3.7	-9.8	-29.2	-36.3	76.0*	9.7
CCOC(=O)c1sc(NC(=O)CN2C(=O)C3CC=CCC3C2=O)nc1C (stereo not drawn)	2.1	11.5	15.4	88.5*	-7.2	1.4
Cc1cc(=O)[nH]c(NN=Cc2cc(Br)ccc2O)n1	-3.3	-13.3	-44.6	3.6	55.9*	30.6
CC(C)n1c(-c2ccc(N(C)C)cc2)nc2ccccc21	-1.8	-1.5	-202.9	-184.3	-9.1	-55.0
Cc1ccc2cc(CN(CC3CCCO3)S(=O)(=O)c3c(C)ccc4nsnc34)c(=O)[nH]c2c1 (stereo not drawn)	15.9	-3.5	14.8	23.6	-22.9	14.4
Cc1ccc(S(=O)(=O)NC(C)c2ccccc2)cc1[N+](=O)[O-] (stereo not drawn)	-3.6	6.9	20.7	11.6	50.4*	0.9
CN(C)CCNC(=O)c1coc(=O)c(Br)c1	-3.1	-5.2	18.6	9.8	-5.5	-2.6
CO[C@H]1/C=C/O[C@@]2(C)Oc3c(C)c(O)c4c(O)c(c(C=NN5CCN(C)CC5)c(O)c4c3C2=O)NC(=O)/C(C)=C\C=C\[C@H](C)[C@H](O)[C@@H](C)[C@@H](O)[C@@H](C)[C@H](OC(C)=O)[C@@H]1C	-6.9	54.6*	25.4	-11.0	5.4	0.5
O=C(c1ccc(-c2ccccc2)cc1)c1ccccc1C(=O)N1CCOCC1	-11.1	-14.0	-22.5	-23.1	-1.5	-9.0
COCCCN1C(=O)C(CC(=O)NCC2CCCCC2)CC(C(=O)N2CCOCC2)=C1C (stereo not drawn)	14.5	-27.4	3.5	7.3	1.1	/
Clc1ccc2oc3c(Cl)ncnc3c2c1	-14.8	20.2	18.4	84.2*	-2.2	77.1*
c1ccc(CNc2nc(NCCc3ccncc3)c3sccc3n2)cc1	-6.2	6.0	1.7	53.8*	/	/
C=C(C)COC(=O)C1CC2OC2CC1C(=O)OCC(=C)C (stereo not drawn)	19.4	-9.8	9.3	9.6	-5.6	-6.5
CCN(CC)c1ccc2cc(-c3nc4ccccc4[nH]3)c(=O)oc2c1	-89.5*	-162.9	-148.0	70.5*	10.9	78.8*
CCN(CC)c1ccc(/C=N/NC(=O)c2c(Cl)cnn2C)c(O)c1	1.9	-3.2	-175.4	-0.4	51.8*	16.5
O=C1SCCN1N=Cc1ccc([N+](=O)[O-])o1	-8.7	25.8	1.2	-17.4	5.3	65.8*
COc1ccc(NC(=O)C2(C)Cc3c(-c4cccc(C(N)=O)c4)ccnc3O2)cn1 (stereo not drawn)	-8.4	9.7	18.7	27.9	/	/
CC1(C)CC(=O)C2=C(C1)Nc1ccccc1NC2c1cc(Cl)ccc1O (stereo not drawn)	9.8	8.4	-3.9	13.5	84.9*	0.8
CC(C)CN(C(=O)CN(C)C(=O)Cc1c(F)cccc1Cl)c1c(N)n(CC(C)C)c(=O)[nH]c1=O	-11.4	10.0	-8.8	0.3	-8.0	/
O=C(NCc1ccccc1Cl)c1ccc(S(=O)(=O)N2CCCC2)cc1	-10.6	8.8	16.0	51.5*	-5.1	-1.2
